Data as given in PubChem BioAssay (NCI).
This is part of a sample that, as a whole, favours compounds with a hit. Of some 79,000 tested, about 15% had one in any assay. Activity calls are given as the source filed them. Cut-off read from the data, not from the text of the source: active = growth inhibition above about 70%; inactive = the rest.

What was measured:
[1] = NCI Yeast Anticancer Drug Screen. Data for the rad50 strain (AID 155);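 note: 0% = growth of vehicle-only cultures of the same strain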; settings: S. cerevisiae rad50 strain growth inhibition; at 50.0 µM; active compounds read high
In short: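 Compounds were tested on a yeast strain with an engineered DNA damage repair alteration; the reported value is growth inhibition normalised to vehicle treatment.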

[2] = NCI Yeast Anticancer Drug Screen. Data for the mec2-1 strain (AID 157); settings: S. cerevisiae mec2-1 strain, at 50.0 µM, active compounds read high
In short: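 Vehicle-treated cultures served as reference for growth inhibition of compound-exposed mec2-1 yeast.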

[3] = NCI Yeast Anticancer Drug Screen. Data for the sgs1 mgt1 strain (AID 161);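 note: 0% = growth of cultures given vehicle only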; settings: S. cerevisiae sgs1 mgt1 strain, at 50.0 µM, active compounds read high
In short: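 Inhibition of yeast growth, normalised to vehicle-treated controls, is reported for a strain bearing genetic alterations in DNA damage repair.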

[4] = NCI Yeast Anticancer Drug Screen. Data for the cln2 rad14 strain (AID 165);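 note: 0% = growth equal to vehicle treated cultures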; settings: S. cerevisiae cln2 rad14 strain, at 50.0 µM, active compounds read high
In short: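 Each compound was tested on cln2 rad14 yeast. Inhibition of growth was calculated against vehicle-exposed controls.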

[5] = NCI Yeast Anticancer Drug Screen. Data for the bub3 strain (AID 167); settings: S. cerevisiae bub3 mutant strain, at 50.0 µM, active compounds read high
In short: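 Growth of a checkpoint-deficient yeast mutant is measured after compound exposure. Values represent inhibition relative to vehicle.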

[6] = NCI Yeast Anticancer Drug Screen. Data for the mlh1 rad18 strain (AID 175); settings: S. cerevisiae mlh1 rad18 strain growth inhibition; at 50.0 µM; active compounds read high
In short: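 Vehicle-treated cultures served as the reference for growth inhibition in a yeast strain carrying DNA damage repair alterations exposed to each compound.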

Measured: growth inhibition

c1ccc(-c2nc(-c3ccccc3)c(-c3ccccc3)[nH]2)cc1
inactive: [1] -0.85% | [2] 28.1% | [3] 12.2% | [4] 11.2% | [5] 5.05% | [6] -36.2%

Cc1ccc(SCC(OCn2cnc3c(Cl)nc(N)nc32)[C@H](C)F)cc1 (some centres not stated)
inactive: [1] 32.2% | [2] 23.4% | [3] 56.5% | [4] 24.9% | [5] 66% | [6] -50.9%

Cc1cccc(NC(=O)COc2ccc(Cl)cc2)c1C
inactive: [1] 12.4% | [2] 8.6% | [3] 5.1% | [4] -15.2% | [5] 13.1% | [6] -4.7%

CCOC(=O)C(c1ccccc1)C(Cc1ccccc1)(c1ccccc1)c1ccccc1 (configuration not stated)
inactive: [1] 10.1% | [2] 9.2% | [3] 17.3% | [4] 19.6% | [5] -4.6% | [6] 10.7%

Nc1ncnc2c1ncn2C1CC(O)C(COP(=O)(O)O)O1 (configuration not stated)
inactive: [1] 0.15% | [2] -4.65% | [3] 0.85% | [4] -23.4% | [5] 0.45% | [6] 4.7%

Cc1cc(C)[n+](C)c(/C=C/c2cccc([N+](=O)[O-])c2)n1
inactive: [1] 6.55% | [2] -6.95% | [3] 4.85% | [4] 16.4% | [5] 3.4% | [6] 11.1%

C[C@@]1(CO)CCc2c(c3ccccc3oc2=O)O1
inactive: [1] 2.2% | [2] 6.45% | [3] 9.55% | [4] 8% | [5] 1.8% | [6] -6.35%

O=C1C(NCCc2ccc(O)c(O)c2)=CC(=O)c2ncccc21
inactive: [1] 35.5% | [2] 34.6% | [3] 32.1% | [4] 24.1% | [5] 6.3% | [6] -5.35%

COc1cc2c(cc1N)-c1ccc(N)cc1C2O (configuration not stated)
inactive: [1] 7.55% | [2] 3.65% | [3] -9.05% | [4] 17.3% | [5] 17.1% | [6] 1.05%

Cc1ccnc(=S)[nH]1
inactive: [1] 16.9% | [2] 5.45% | [3] 33.1% | [4] 13.3% | [5] 23.6% | [6] 18.3%

CCOC(=O)/C=C/c1ccc(OCC)cc1
inactive: [1] -2.4% | [2] 2.55% | [3] -7.15% | [4] -17.2% | [5] -1.35% | [6] -21%

COc1ccc2nc(C3CCCCC3C(=O)O)cc(C)c2c1 (configuration not stated)
inactive: [1] -9.2% | [2] -5.35% | [3] -5.8% | [4] -27.1% | [5] -4.3% | [6] -1.45%

O=C1CN(/N=C/c2ccc(-c3ccc(F)cc3)o2)C(=O)N1
inactive: [1] 10.4% | [2] -0.15% | [3] -20.9% | [4] -26.6% | [5] 5.05% | [6] -3.45%

c1ccc2c(c1)NC1C3(CCC4CCCCC241)SCCS3 (configuration not stated)
inactive: [1] 9.45% | [2] 2.3% | [3] 6.8% | [4] 8.8% | [5] -2.1% | [6] -1.15%

CCNc1ccc(N=Nc2ccc(-c3ccc(N=Nc4ccc(NCC)c5ccccc45)c(OC)c3)cc2OC)c2ccccc12
inactive: [1] -1.15% | [2] 18.1% | [3] 5.55% | [4] 23.3% | [5] 26.9% | [6] 36%

CCN1C(=O)CCN(S(=O)(=O)c2ccc(-n3nc(C)cc3C)cc2)C1=S
inactive: [1] -5.55% | [2] -8.45% | [3] -9.15% | [4] -46.4% | [5] 1.7% | [6] -2.3%

CCCCCCCCCCCC(=O)CCCCCCCCCCC
inactive: [1] 4% | [2] 2.2% | [3] 2.75% | [4] -33.9% | [5] -4.15% | [6] -2.7%

Cn1c(=O)c2[nH]c(C(=O)O)nc2n(C)c1=O
inactive: [1] 17.4% | [2] -2.35% | [3] 5.7% | [4] 9.35% | [5] -8.3% | [6] 9.85%

C=CCN(CC=C)CCNc1cc(C)nc(/N=C(\N)Nc2ccc(Cl)c(Cl)c2)n1
active: [1] 94.7% | [2] 94.2% | [3] 96.8% | [4] 87% | [5] 94.7% | [6] 97.9%

COc1c(O)c2c3c(cc(C)cc3c1C(C)C)OC2
active: [1] 93.3% | [2] 94.5% | [3] 94.3% | [4] 93.1% | [5] 93.4% | [6] 93.1%

CCN(CC)c1ccc(-c2ccccc2)cc1
inactive: [1] 28.1% | [2] 5.4% | [3] -8.45% | [4] -69.4% | [5] 2.9% | [6] 8.5%

Cc1nc(N)c(N=O)c(=O)[nH]1
inactive: [1] 13.2% | [2] 8.75% | [3] 14.2% | [4] 9.5% | [5] 10.9% | [6] 7.35%

Clc1nncc(SCc2ccccc2)c1SCc1ccccc1
inactive: [1] 17.2% | [2] 11.6% | [3] 8.3% | [4] -9% | [5] 22.5% | [6] 8.4%

O=S(=O)(Nc1ccc(NS(=O)(=O)c2ccccc2)nc1)c1ccccc1
inactive: [1] 13.8% | [2] -0.55% | [3] 32.1% | [4] -19.9% | [5] 5.3% | [6] -0.75%

O=CC(=O)c1ccccc1O
inactive: [1] 30.1% | [2] 36.6% | [3] 44.9% | [4] 18.3% | [5] 37%
active: [6] 75.7%

CC1=C(C(=O)Nc2c(C)cccc2C)C(c2ccccc2Cl)C(C(=O)Nc2c(C)cccc2C)=C(C)N1
inactive: [1] -39.4% | [2] -6.4% | [3] -27.4% | [4] -20.9% | [5] -13.8% | [6] -11.7%

O=C(O)C(C(=O)O)C(O)c1c2ccccc2cc2ccccc12 (configuration not stated)
inactive: [1] -10.3% | [2] 16% | [3] -4.35% | [4] -47.6% | [5] 0.6% | [6] -1.05%

O=C(CCC(=O)Nc1ccc(Cl)c(Cl)c1)CC(=O)c1ccc2ccccc2c1
inactive: [1] 22% | [2] 9.6% | [3] 2.45% | [4] 19.9% | [5] 2.2% | [6] -12.1%

COc1ccccc1CC/C(C)=N/NS(=O)(=O)c1ccc(C)cc1
inactive: [1] 10.8% | [2] 4.1% | [3] 6.35% | [4] -24.1% | [5] 11.5% | [6] 6.5%

C(=N\Nc1nc2ccccc2s1)/c1cccs1
inactive: [1] 16.9% | [2] 33% | [3] 23.6% | [4] 16.1% | [5] 36.4% | [6] 29.4%

CCOC1CN=C(Nc2cccc3ccccc23)S1 (configuration not stated)
inactive: [1] -51.6% | [2] -33.3% | [3] -27.9% | [4] -2.65% | [5] -34.4% | [6] -29.8%

CCOC(=O)C(=CNc1ccc(F)c(F)c1)C(=O)OCC
inactive: [1] -0.4% | [2] 1.55% | [3] -8.35% | [4] -2.2% | [5] 26.1% | [6] -36%

CC1=C(c2ccccc2)C(c2ccccc2)c2ccccc21 (configuration not stated)
active: [6] 85.6%
inactive: [1] 17.3% | [2] 26.7% | [3] 33.6% | [4] 51.4% | [5] 54.4%

OC1OC(CCl)C(Cl)C(O)C1O (configuration not stated)
inactive: [1] 0.55% | [2] -2.95% | [3] 9.9% | [4] -11% | [5] -18.9% | [6] -16.6%

COc1ccc(C(C)(C)C#N)cc1
inactive: [1] -20.7% | [2] 13.6% | [3] -5.95% | [4] -12.8% | [5] -10.6% | [6] 31.6%

COc1ccc(CC(N)C(=O)N2CCCCC2)cc1 (configuration not stated)
inactive: [1] 8.45% | [2] 0.8% | [3] 13.2% | [4] 8.15% | [5] 8.4% | [6] 6.75%

CC(=O)OCc1cocc1COC(C)=O
inactive: [1] -17.2% | [2] -36% | [3] 20.4% | [4] -3.2% | [5] -4.1% | [6] 8.3%

c1ccc(-c2ccc(-c3ccccc3)cc2)cc1
inactive: [1] -14.5% | [2] -9.4% | [3] -15.1% | [4] -15.2% | [5] 18.6% | [6] -30.9%

Cc1cc(C)c(N=Nc2cc(C)c(N)cc2N)c(S(=O)(=O)O)c1
inactive: [1] -21.6% | [2] -1.35% | [3] -2.1% | [4] -61.5% | [5] 7.3% | [6] 10.8%

Cc1ccc2nc(-c3ccc(N)cc3)sc2c1S(=O)(=O)O
inactive: [1] 3.3% | [2] 2.15% | [3] 6.8% | [4] 2.45% | [5] 2.3% | [6] 5.65%

Nc1ccccc1SC1CC(=O)N(c2ccc(Br)cc2)C1=O (configuration not stated)
inactive: [1] 13.2% | [2] 3.4% | [3] 2.75% | [4] 10.8% | [5] 26.6% | [6] 12.3%

CCOc1cc(/C=C2/C=C(c3ccc(OC)cc3)OC2=O)ccc1O
inactive: [1] -13.9% | [2] 0.5% | [3] 4.5% | [4] -19.1% | [5] 2.75% | [6] -0.7%
